The source made the active and inactive calls. Rule for the calls: active = hit-call score of the fitted dose curve at least 0.9, where 1 is the maximum; inactive = score below 0.9.

Read-out in the experiment: CD69, CD69 (gene 969)
The experiment is described as follows: BSK_SAg_CD69: BioMAP Diversity Plus: SAg Assay for CD69 Biomarker Activity (AID 2283089). The conditions noted are these: primary human HUVEC with PBMC; actives raise or lower the signal. On the procedure: BSK_SAg is a cell-based, multiplexed-readout assay that uses umbilical vein endothelium and peripheral blood mononuclear cells, a human vascular primary cell co-culture, with measurements taken at 24 hours after chemical dosing in a 96-well plate.BSK_SAg_CD69 is one of 10 assay component(s) measured or calculated from the BSK_SAg assay. It is designed to make measurements of enzyme-linked immunosorbent assay, a form of binding reporter, as detected with fluorescence intensity signals by Enzyme-linked immunosorbent assay technology.Data from the assay component BSK_SAg_CD69 was analyzed into 1 assay endpoint. This assay endpoint, BSK_SAg_CD69, was analyzed with bidirectional fitting relative to DMSO as the negative control and baseline of activity. Using a type of binding reporter, gain or loss-of-signal activity can be used to understand changes in the signaling as they relate to the gene CD69. Furthermore, this assay endpoint can be referred to as a primary readout, because this assay has produced multiple assay endpoints where this one serves a signaling function. To generalize the intended target to other relatable targets, this assay endpoint is annotated to the cytokine intended target family, where the subfamily is inflammatory factor.
The levels of cell surface (or secreted, indicated by the prefix "s") biomarker endpoints were measured by ELISA. Overt cytotoxicity to cells in confluent adherent cultures (all systems other than the BT system) was assessed by measuring total protein levels using sulforhodamine B (SRB) staining in parallel cultures at the time of biomarker measurements, indicated as SRB endpoints. For proliferation assays for adherent cell types, individual cell types are cultured at sub-confluence and relative cell numbers quantified by SRB staining at time points optimized for each system (48 h: 3C and CASM3C systems; 72 h: BT and HDF3CGF systems; 96 h: SAg system). SRB was performed by staining cells with 0.1% SRB after fixation with 10% TCA and reading wells at 560 nm.Viability and proliferation of PBMC (T cells) was quantified by Alamar Blue reduction for the SAg and BT systems. For PBMC viability (referred to as PBMC Cytotoxicity within the assay endpoint names), cells were plated (75,000/well in a 96-well plate) and then chemical samples added for 1 h before addition of activators, SEB and TSST-1 (20 ng/mL final concentration each). Cells were incubated for 90 h. Then, Alamar Blue (20 uL/well) (Invitrogen, Cat DAL1100) was added for 6 h, and the plates were read with a fluorescence microplate reader at 546/580 nm (excitation/emission). For PBMC proliferation, cells were plated and activated as above but incubated for only 16 h prior to addition of Alamar Blue. Plates were read after 6 h.
`COCCOC[C@H](CC1(C(=O)NC2CCC(C(=O)O)CC2)CCCC1)C(=O)Oc1ccc2c(c1)CCC2` (stereo not given in full): the outcome was inactive.

With `CN1CCCC1=O`, the result was inactive.

As to `CC(C)c1ccc(C(=O)N=C(N)N)cc1S(C)(=O)=O`, the outcome was inactive.

With `CC(=O)OCCOCCOCCOC(C)=O`, the outcome was inactive.

Consider `Cc1ccc(C(C)C)c(O)c1`, for which the outcome was inactive.

For the compound `Cc1cccc([N+](=O)[O-])c1C`, the result was inactive.

With `Nc1nc(N)c2nc(CNc3ccc(C(=O)N[C@@H](CCC(=O)O)C(=O)O)cc3)cnc2n1`, the outcome was inactive.

Consider `CCCCC(CC)COC(=O)CC(C(=O)OCC(CC)CCCC)S(=O)(=O)O` (stereo not given), for which the AC50 (usually the concentration at which the activity in the assay is half-maximal) was 32.1 µM (active).

With `FC(F)(F)C(F)(F)C(F)(F)C(F)(F)C(F)(F)C(F)(F)CCI`, the result was inactive.

For `Cc1ccc(N(C)C)cc1`, the outcome was inactive.

Take `Cc1cc(=O)[nH]c(=S)[nH]1`: the result was inactive.

As for `CC1=C(/C=C/C(C)=C/C=C/C(C)=C/CO)C(C)(C)CCC1`, the AC50 was 20.9 µM (active).

Consider `CC(=O)Oc1ccccc1C(=O)O`, for which the outcome was inactive.

Regarding `O=C(OCCCCCOC(=O)c1ccccc1)c1ccccc1`, the outcome was inactive.

For the compound `O=C(N[C@@H](Cc1ccccc1)[C@@H](O)C(=O)N1C[C@@H](O)[C@@H](O)C1)c1cc2cc(Cl)ccc2[nH]1`, the result was inactive.

Take `COc1ccc(S(=O)(=O)N2C(=O)[C@@](c3ccccc3OC)(N3C[C@H](O)C[C@H]3C(=O)N(C)C)c3cc(Cl)ccc32)c(OC)c1`: the AC50 is 11.9 µM (active).

`CCCCN(CCCC)CCCC`: the outcome was inactive.

On to `C[C@]12C=CC(=O)C=C1CC[C@@H]1[C@@H]2C(=O)C[C@@]2(C)[C@H]1CC[C@]2(O)C(=O)CO`, for which the result was inactive.

For the compound `CN[C@H]1CC[C@@H](c2ccc(Cl)c(Cl)c2)c2ccc(S(N)(=O)=O)cc21`, the AC50 is 26.1 µM (active).

Turning to `OC[C@@H](O)[C@@H](O)[C@H](O)[C@H](O)CO`, the result was inactive.

For the compound `NCC1(Cc2noc(=O)[nH]2)CCCCC1`, the result was inactive.

In the case of `Cc1ccc2ncccc2c1`, the outcome was inactive.

As for `Oc1ccc2c(c1)OC[C@@H](N1CCC(O)(c3ccc(F)cc3)CC1)[C@H]2O`, the result was inactive.

Regarding `CCOc1ccc2c(c1)C(C)=CC(C)(C)N2`, the outcome was inactive.

For the compound `O=C(O)Cc1ccccc1Nc1c(Cl)cccc1Cl`, the outcome was inactive.

For `CCCCCCCCCCCCCCCCCC(=O)O`, the result was inactive.

On to `CNC(=O)[C@H]1O[C@@H](n2cnc3c(NCc4cc(Cl)ccc4OCc4cc(C)no4)ncnc32)[C@H](O)[C@@H]1N`, for which the outcome was inactive.

With `CC(=O)C(C)=CC1C(C)=CCCC1(C)C` (stereo not given), the outcome was inactive.

On to `CCCCCCOCCO`, for which the result was inactive.

For `CCCCCCCCCCCCCCCC`, the outcome was inactive.

`NC(=O)Cn1c(=O)cc(CCN2CCN(c3nccc4sccc34)CC2)c2ccc(F)cc21`: the result was inactive.

For the compound `Oc1ccc2ccccc2c1N=Nc1ccccc1`, the outcome was inactive.

As to `Cc1oc(-c2ccccc2)nc1CCOc1cccc2c1ccn2CCC(=O)O`, the outcome was inactive.

As to `Nc1ccccc1N`, the outcome was inactive.

Regarding `COc1ccc(C)cc1N`, the outcome was inactive.

As for `CC(CO)OC(C)CO` (stereo not given) (tested in a mixture with another compound), the outcome was inactive.

As to `Cc1ccc(C)c(C)c1`, the result was inactive.

As to `O=C(O)CCCCC(=O)O`, the outcome was inactive.

Regarding `CCNc1cccc(C)c1`, the result was inactive.

Turning to `Cc1ccc(C)c(O)c1C`, the outcome was inactive.
